Molecules are shown by their SMILES. Records with an inconclusive call do not appear. Where a call stands in place of a potency, no number is given. Unmarked numbers belong to inactive results. The source made the active and inactive calls. Calls come from the whole dose curve.
Potency is the fitted concentration of half-maximal effect.

5-hydroxytryptamine receptor 2A (Homo sapiens), sequence (P28223 whole entry, looked up): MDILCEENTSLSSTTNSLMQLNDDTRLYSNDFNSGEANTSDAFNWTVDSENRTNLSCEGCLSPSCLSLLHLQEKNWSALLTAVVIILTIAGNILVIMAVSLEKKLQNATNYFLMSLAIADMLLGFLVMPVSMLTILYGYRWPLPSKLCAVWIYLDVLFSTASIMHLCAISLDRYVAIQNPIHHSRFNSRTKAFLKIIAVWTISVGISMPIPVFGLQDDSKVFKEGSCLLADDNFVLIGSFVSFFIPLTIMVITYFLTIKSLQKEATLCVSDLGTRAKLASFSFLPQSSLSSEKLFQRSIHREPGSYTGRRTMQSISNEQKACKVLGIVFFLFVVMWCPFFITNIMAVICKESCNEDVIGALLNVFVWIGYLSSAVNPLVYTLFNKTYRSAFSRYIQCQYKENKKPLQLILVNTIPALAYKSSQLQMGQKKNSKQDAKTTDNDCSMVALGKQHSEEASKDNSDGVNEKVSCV

The target in this assay is 5-hydroxytryptamine receptor 2A (Homo sapiens) (UniProt P28223). Nature of the assay: 5-hydroxytryptamine receptor 2A (HTR2A) small molecule antagonists, cell-based qHTS assay (AID 1963586). Note: nearly all actives have a fitted effect of over 45% in size. As to conditions: HTR2A-CHO cells, DOI-induced calcium flux, fluorescence; series mostly up to 61.5 µM. An excerpt:
National Center for Advancing Translational Sciences [NCATS]
Division of Preclinical Innovation [DPI]
U.S. Environmental Protection Agency [EPA]
National Institutes of Environmental Health Sciences [NIEHS]
National Toxicology Program [NTP]
U.S. Food and Drug Administration [FDA]
The HTR2A receptor is a subtype of the 5-HT2 receptor that belongs to the serotonin receptor family and is a G protein-coupled receptor (GPCR). The HTR2A-CHO cell line stably expressing human 5-hydroxytryptamine receptor 2A (HTR2A) can be used for screening antagonists of interactions between 5-HT2 and its ligands. The HTR2A-CHO calcium flux assay is a homogeneous fluorescence-based assay for detecting the intracellular calcium level using FDSS kinetic plate reader system.
Tox21 Assay Protocol Summary:
HTR2A-CHO cells were dispensed at 2000 cells/3uL/well in 1536-well black-clear bottom plates using a Multidrop Dispenser. After the assay plates were incubated at a 37 C/5% CO2 incubator for 18 h, 3 uL of Dye Loading Buffer was transferred to the assay plate by a Flying Reagent Dispenser. The assay plates were incubated at 37 C for 1h. For antagonist mode, 23 nL of compounds dissolved in DMSO, positive controls or DMSO only was transferred to the assay plate by a pin tool. After 5 min incubation at room temperature, 1.5 uL of 4-Iodo-2,5-dimethoxy-alpha-methylbenzeneethanamine hydrochloride (DOI) at 4nM was added to each well. The fluorescence intensity in the plates was measured using FDSS 7000EX kinetic plate reader for 3 min at 1 sec intervals.
Regarding `COc1cc(C)ccc1C(C)C`, the Potency result was “inactive”.
Take `CCN(CC)c1ccc(C=O)cc1`: the Potency result was “inactive”.
Consider `CC(C)OCC1CO1` (stereo not given), for which the Potency result is “inactive”.
Same read-out and setting: for `CC(C)Cc1nccs1` the value was “inactive”; for `Cc1cc(=O)[nH]c(=O)[nH]1`, “inactive”.
`CC[N+](CC)(CCNC(=O)C(=O)NCC[N+](CC)(CC)Cc1ccccc1Cl)Cc1ccccc1Cl`: the Potency entry was “inactive”.
The same measure, in the same setting: as for `CCn1ccnc1CC1COc2ccccc2O1` (stereo not given), the entry is “inactive”; as for `CCCCCCCCCCCCCCCC/C=C/C1CC(=O)OC1=O` (stereo not given), “inactive”; as for `Nc1ccc2cc(S(=O)(=O)O)cc(O)c2c1`, “inactive”.
On to `FC(F)(F)C(F)(F)C(F)(F)C(F)(F)CCI`, for which the Potency entry was “inactive”.
As to `O=C(O)C1(C(=O)O)CCC1.[NH2-].[NH2-].[Pt+2]`, the Potency result was “inactive”.
Still for that read-out and setting: for `Clc1nc(C(Cl)(Cl)Cl)c(Cl)c(Cl)c1Cl` the value was “inactive”; for `CC[C@H](NC(=O)c1cc(F)ccc1NS(=O)(=O)c1cccc2cccnc12)c1ccccc1`, “inactive”.
On the same count and under the same terms, as for `C=CCCCCCCCCC(=O)OCC`, the entry is “inactive”; as for `CS(=O)(=O)c1ccc([C@@H](C[C@H]2CCC(=O)C2)C(=O)Nc2cnccn2)cc1Cl`, “inactive”; as for `O=C(N[C@@H](Cc1ccccc1)[C@@H](O)C(=O)N1C[C@@H](O)[C@@H](O)C1)c1cc2cc(Cl)ccc2[nH]1`, “inactive”.
As to `CCCCCCCCC(=O)Cl`, the Potency entry was “inactive”.
For `CCC(C)(CCCC(C)C)OC(C)=O` (stereo not given), the Potency entry was “inactive”.
Turning to `FC(F)(F)C(F)(F)C(F)(F)C(F)(F)C(F)(F)C(F)(F)C(F)(F)C(F)(F)C(F)(F)C(F)(F)F`, the activity, negative = inhibition was -16.5% [at 5.62 µM].
On to `O=C1c2ccccc2C(=O)C1c1ccc2ccccc2n1`, for which the Potency entry was “inactive”.
For the molecule `CC(C)OC(=O)C(C)N(C(=O)c1ccccc1)c1ccc(F)c(Cl)c1` (stereo not given), the Potency result is “inactive”.
As to `Nc1ccc(Oc2cccc(Oc3ccc(N)cc3)c2)cc1`, the Potency is 840 nM (active).
On to `OCCN(CCO)c1cccc(Cl)c1`, for which the Potency entry was “inactive”.
The same measure, in the same setting: for `Nc1cc([N+](=O)[O-])cc(Cl)c1O` the value was “inactive”; for `CCCCCCCCCCCCCCCCOP(=O)([O-])OCC[N+](C)(C)C`, “inactive”.
Take `CN=C(NC#N)Nc1ccc(C2=NNC(=O)CC2C)cc1` (stereo not given): the Potency entry was “inactive”.
In the case of `C=CC/C=C/C`, the Potency entry was “inactive”.
For `CCCC(=O)c1cc(O)c(O)cc1O`, the Potency entry was “inactive”.
On to `CCOc1cc(OCC)c(C(C)=O)cc1OCC`, for which the Potency entry is “inactive”.
`CCCCN(CCCC)C(C(N)=O)c1ccc(OC)cc1` (stereo not given): the Potency result is “inactive”.
On the same count and under the same terms, for `C=C(C)C(=O)OCC(O)CO` (stereo not given) the value was “inactive”.
`N#C/C(=C1\SCC(c2ccccc2Cl)S1)n1ccnc1` (stereo not given): the Potency result was “inactive”.
In the case of `COc1ccc(OC)c(OC)c1`, the Potency entry was “inactive”.
Take `Nc1ccc(C(=O)OCC(O)CO)cc1` (stereo not given): the Potency result was “inactive”.
For `Cc1cc(O)c2c(c1)C(=O)c1cccc(O)c1C2=O`, the Potency entry was “inactive”.
The same measure, in the same setting: for `CCCC1CCC(=O)O1` (stereo not given) the value was “inactive”; for `C=C(C)CCCC`, “inactive”.
With `C[C@@H]1CN(CCCn2c3ccccc3c3ccccc32)C[C@H](C)N1`, the Potency result is “inactive”.
Still for that read-out and setting: for `CC(C)(C)N` the value was “inactive”; for `CO[Si](OC)(OC)OC`, “inactive”.
